Among all 5,500 compounds or so, about 2,000 (36%) were called active. Inconclusive results (about 18%) are left out. No stated cut-off is given here; in the data, active means normalized growth mostly below about 0.91 (no sharp cut-off); inconclusive means no clear call, values can overlap the other calls; inactive means mostly above about 0.92. This is one part of the list.
Test: chemical genetic growth profiling, strain panel (AID 1159580);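 further: tested at 20 µM; growth read once vehicle control cultures reached saturation at 30 °C; 1 = growth at the plate median or of vehicle wells; lower values mean less growth of the strain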
Settings: S. cerevisiae deletion strains, growth OD

Measured: normalized growth

CC1(C)Oc2ccc3ccc(=O)oc3c2CC1O (centres undefined)
inactive: locus YAL013W, strain DEP1, active compounds read low 0.994 | locus YAL021C, strain ccr4, active compounds read low 1 | locus YAL026C, strain drs2, active compounds read low 0.967 | locus YAL030W, strain snc1, active compounds read low 0.972 | locus YBL061C, strain skt5, active compounds read low 0.971 | locus YBR009C, strain hhf1, active compounds read low 0.94 | locus YBR021W, strain FUR4, active compounds read low 1.02 | locus YBR023C, strain chs3, active compounds read low 0.984 | locus YBR171W, strain sec66, active compounds read low 0.976 | locus YBR229C, strain ROT2, active compounds read low 0.998 | locus YBR231C, strain swc5, active compounds read low 0.976 | locus YBR279W, strain paf1, active compounds read low 0.987 | locus YCL011C, strain gbp2, active compounds read low 0.963 | locus YCL016C, strain dcc1, active compounds read low 0.988 | locus YCL029C, strain bik1, active compounds read low 1.01 | locus YCL061C, strain MRC1, active compounds read low 0.989 | locus YCL069W, strain vba3, active compounds read low 0.968 | locus YCR088W, strain abp1, active compounds read low 0.986 | locus YDL005C, strain med2, active compounds read low 0.975 | locus YDL035C, strain GPR1, active compounds read low 0.991 | locus YDL040C, strain nat1, active compounds read low 0.979 | locus YDL074C, strain BRE1, active compounds read low 1.01 | locus YDL101C, strain DUN1, active compounds read low 0.995 | locus YDL134C, strain PPH21, active compounds read low 0.974 | locus YDL185W, strain tfp1, active compounds read low 1.02 | locus YDL192W, strain arf1, active compounds read low 1.02 | locus YDR001C, strain nth1, active compounds read low 0.97 | locus YDR069C, strain doa4, active compounds read low 0.957 | locus YDR101C, strain arx1, active compounds read low 1.02 | locus YDR137W, strain rgp1, active compounds read low 0.99 | locus YDR150W, strain NUM1, active compounds read low 1.01 | locus YDR159W, strain sac3, active compounds read low 0.922 | locus YDR162C, strain NBP2, active compounds read low 0.978 | locus YDR195W, strain ref2 0.971 | locus YDR297W, strain sur2, active compounds read low 0.971 | locus YDR318W, strain mcm21, active compounds read low 0.977 | locus YDR334W, strain swr1, active compounds read low 0.982 | locus YDR335W, strain msn5, active compounds read low 0.993 | locus YDR388W, active compounds read low 1 | locus YDR392W, strain spt3, active compounds read low 0.91 | locus YDR502C, strain sam2, active compounds read low 0.994 | locus YEL003W, strain gim4, active compounds read low 0.977 | locus YEL037C, strain rad23, active compounds read low 0.982 | locus YEL061C, strain CIN8 (second series), active compounds read low 0.977 | locus YEL061C, strain CIN8, active compounds read low 0.992 | locus YER015W, strain faa2, active compounds read low 0.968 | locus YER016W, strain bim1, active compounds read low 0.996 | locus YER110C, active compounds read low 1.01 | locus YER111C, strain swi4, active compounds read low 0.982 | locus YER155C, strain BEM2 (second series), active compounds read low 0.956 | locus YER155C, strain BEM2, active compounds read low 1.01 | locus YER167W, strain BCK2, active compounds read low 0.978 | locus YFR010W, strain ubp6, active compounds read low 0.972 | locus YGL078C, strain dbp3, active compounds read low 0.999 | locus YGL086W, strain mad1, active compounds read low 1.04 | locus YGL167C, strain pmr1, active compounds read low 0.961 | locus YGL173C, strain kem1, active compounds read low 0.975 | locus YGL227W, strain vid30, active compounds read low 0.97 | locus YGL240W, strain doc1, active compounds read low 0.97 | locus YGL248W, strain PDE1, active compounds read low 0.998 | locus YGL253W, strain hxk2, active compounds read low 1 | locus YGR078C, strain PAC10, active compounds read low 0.999 | locus YGR135W, strain pre9, active compounds read low 0.978 | locus YGR252W, strain gcn5, active compounds read low 0.928 | locus YHR013C, strain ard1, active compounds read low 0.943 | locus YHR027C, strain rpn1, active compounds read low 0.973 | locus YHR030C, strain SLT2, active compounds read low 1 | locus YHR079C, strain IRE1 (second series), active compounds read low 1 | locus YHR094C, strain hxt1, active compounds read low 1.02 | locus YHR129C, strain ARP1, active compounds read low 1 | locus YHR142W, strain chs7, active compounds read low 0.996 | locus YHR200W, strain rpn10, active compounds read low 1.01 | locus YIL066C, strain RNR3, active compounds read low 1 | locus YIL073C, strain SPO22, active compounds read low 1.02 | locus YIL125W, strain kgd1, active compounds read low 1.02 | locus YIR030C, strain dcg1, active compounds read low 1.01 | locus YJL092W, strain hpr5, active compounds read low 0.989 | locus YJL095W, strain BCK1 (second series), active compounds read low 0.996 | locus YJL095W, strain BCK1, active compounds read low 0.986 | locus YJL115W, strain asf1, active compounds read low 0.984 | locus YJL129C, strain trk1, active compounds read low 0.977 | locus YJL134W, strain LCB3, active compounds read low 1 | locus YJL154C, strain vps35, active compounds read low 0.978 | locus YJL164C, strain tpk1, active compounds read low 1.01 | locus YJL166W, strain qcr8, active compounds read low 0.989 | locus YJL168C, strain set2, active compounds read low 1.01 | locus YJL187C, strain SWE1 (second series), active compounds read low 1.01 | locus YJL187C, strain SWE1, active compounds read low 0.976 | locus YJR043C, strain POL32, active compounds read low 0.995 | locus YKL009W, strain mrt4, active compounds read low 1.01 | locus YKL068W, active compounds read low 0.998 | locus YKL085W, strain MDH1 (second series), active compounds read low 1.01 | locus YKL085W, strain MDH1, active compounds read low 1.01 | locus YKL160W, strain elf1, active compounds read low 1.02 | locus YKR001C, strain vps1, active compounds read low 1.03 | locus YKR026C, strain gcn3, active compounds read low 0.957 | locus YKR091W, strain srl3, active compounds read low 0.965 | locus YLL001W, strain dnm1, active compounds read low 0.987 | locus YLL026W, active compounds read low 0.977 | locus YLL041C, strain sdh2, active compounds read low 0.989 | locus YLR027C, strain aat2, active compounds read low 0.982 | locus YLR039C, strain RIC1, active compounds read low 0.998 | locus YLR058C, strain SHM2, active compounds read low 0.992 | locus YLR102C, strain apc9, active compounds read low 1.01 | locus YLR221C, strain rsa3, active compounds read low 0.994 | locus YLR258W, strain gsy2, active compounds read low 0.971 | locus YLR262C, strain YPT6 (second series), active compounds read low 0.989 | locus YLR262C, strain YPT6, active compounds read low 0.956 | locus YLR268W, strain sec22, active compounds read low 1.05 | locus YLR320W, strain mms22, active compounds read low 0.998 | locus YLR330W, strain CHS5, active compounds read low 1 | locus YLR342W, strain FKS1 (second series), active compounds read low 1.02 | locus YLR342W, strain FKS1, active compounds read low 0.973 | locus YLR357W, strain rsc2, active compounds read low 0.961 | locus YLR370C, strain arc18, active compounds read low 0.976 | locus YLR371W, strain rom2, active compounds read low 1.01 | locus YLR384C, strain iki3, active compounds read low 0.976 | locus YLR418C, strain cdc73, active compounds read low 0.978 | locus YML016C, strain PPZ1, active compounds read low 1 | locus YML032C, strain rad52, active compounds read low 0.976 | locus YML120C, strain ndi1, active compounds read low 0.988 | locus YML124C, strain tub3, active compounds read low 0.994 | locus YMR058W, strain fet3, active compounds read low 0.979 | locus YMR078C, strain ctf18, active compounds read low 1.02 | locus YMR125W, strain sto1, active compounds read low 0.935 | locus YMR129W, active compounds read low 0.966 | locus YMR205C, strain PFK2, active compounds read low 0.941 | locus YMR223W, strain ubp8, active compounds read low 0.996 | locus YMR231W, strain pep5, active compounds read low 0.977 | locus YMR307W, strain GAS1, active compounds read low 1.04 | locus YNL067W, strain RPL9B, active compounds read low 1 | locus YNL071W, strain lat1, active compounds read low 0.988 | locus YNL209W, strain ssb2, active compounds read low 0.965 | locus YNL233W, strain BNI4, active compounds read low 1 | locus YNL248C, strain rpa49, active compounds read low 1.02 | locus YNL250W, strain rad50, active compounds read low 1.01 | locus YNL271C, strain bni1, active compounds read low 1.01 | locus YNL298W, strain CLA4, active compounds read low 1 | locus YNL307C, strain MCK1, active compounds read low 1.02 | locus YNL322C, strain KRE1 (second series), active compounds read low 0.967 | locus YNR049C, strain mso1, active compounds read low 0.97 | locus YNR052C, strain pop2, active compounds read low 1.02 | locus YOL006C, strain TOP1, active compounds read low 1.02 | locus YOL012C, strain htz1 0.905 | locus YOL147C, strain pex11, active compounds read low 1 | locus YOR001W, strain rrp6, active compounds read low 1.02 | locus YOR061W, strain CKA2, active compounds read low 1 | locus YOR069W, strain VPS5, active compounds read low 1 | locus YOR070C, strain gyp1, active compounds read low 0.987 | locus YOR080W, strain dia2, active compounds read low 0.975 | locus YOR083W, strain WHI5, active compounds read low 1.03 | locus YOR106W, strain vam3, active compounds read low 0.995 | locus YOR136W, strain idh2, active compounds read low 1.01 | locus YOR144C, strain elg1, active compounds read low 1 | locus YOR184W, strain ser1, active compounds read low 0.988 | locus YOR265W, strain rbl2, active compounds read low 0.987 | locus YOR270C, strain vph1, active compounds read low 1.02 | locus YOR290C, strain snf2, active compounds read low 0.924 | locus YOR316C, strain cot1, active compounds read low 1 | locus YPL051W, strain arl3, active compounds read low 1.02 | locus YPL078C, strain atp4, active compounds read low 1 | locus YPL106C, strain sse1, active compounds read low 0.95 | locus YPL240C, strain hsp82, active compounds read low 0.974 | locus YPL241C, strain CIN2, active compounds read low 0.996 | locus YPR119W, strain clb2, active compounds read low 0.997 | locus YPR141C, strain kar3, active compounds read low 1.01 | locus YPR163C, strain tif3, active compounds read low 1.01 | locus YPR167C, strain met16, active compounds read low 1 | strain wtn01, active compounds read low 1.05

Source: PubChem BioAssay AID1159580 (chemical genetic matrix, 2015)
